Reference: PubChem BioAssay (NCI)
This is part of a sample that, as a whole, favours compounds with a hit. Of some 79,000 tested, about 15% had one in any assay. Activity calls are given as the source filed them. Rule as the data show it: active = growth inhibition above about 70%; inactive = the rest.

Experiments:
[1] = NCI Yeast Anticancer Drug Screen. Data for the rad52 strain (AID 147);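 also: 0% = growth of vehicle-treated control cultures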; settings: S. cerevisiae rad52 mutant growth inhibition, stronger effect = higher value
Procedure, shortened: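 Vehicle-treated cultures served as the reference for growth inhibition of compound-exposed yeast bearing a DNA repair mutation.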

[2] = NCI Yeast Anticancer Drug Screen. Data for the wt1 strain (AID 149);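 also: 0% = growth of vehicle-treated wt1 cultures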; settings: S. cerevisiae wt1 strain (SPY 50644) growth inhibition, stronger effect = higher value
Procedure, shortened: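 Yeast wt1 strain exposed to compounds; growth inhibition measured relative to vehicle-treated controls.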

[3] = NCI Yeast Anticancer Drug Screen. Data for the rad50EPP+ strain (AID 151);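 also: 0% = growth of vehicle-treated control cultures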; settings: S. cerevisiae rad50 mutant strain, stronger effect = higher value
Procedure, shortened: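 In this screen, rad50EPP+ yeast were exposed to compounds. Growth inhibition was scored against vehicle-treated controls.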

[4] = NCI Yeast Anticancer Drug Screen. Data for the mgt1 strain (AID 153); settings: S. cerevisiae mgt1 mutant growth inhibition, stronger effect = higher value
Procedure, shortened: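 mgt1 strain exposed; growth vs vehicle control recorded as inhibition.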

[5] = NCI Yeast Anticancer Drug Screen. Data for the rad50 strain (AID 155);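 also: 0% = growth of vehicle-only cultures of the same strain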; settings: S. cerevisiae rad50 strain growth inhibition, stronger effect = higher value
Procedure, shortened: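 Yeast carrying a defined DNA repair defect were exposed to test compounds, and growth was compared with vehicle-treated controls to give percent inhibition.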

[6] = NCI Yeast Anticancer Drug Screen. Data for the mec2-1 strain (AID 157); settings: S. cerevisiae mec2-1 strain, stronger effect = higher value
Procedure, shortened: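 Vehicle-treated cultures served as reference for growth inhibition of compound-exposed mec2-1 yeast.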

[7] = NCI Yeast Anticancer Drug Screen. Data for the rad14 strain (AID 159);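 also: 0% = growth of vehicle-treated control cultures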; settings: S. cerevisiae rad14 strain growth inhibition, stronger effect = higher value
Procedure, shortened: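 Yeast cells carrying a defined DNA-repair defect were exposed to compounds, and growth inhibition was calculated relative to vehicle-treated control cultures.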

[8] = NCI Yeast Anticancer Drug Screen. Data for the sgs1 mgt1 strain (AID 161);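 also: 0% = growth of cultures given vehicle only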; settings: S. cerevisiae sgs1 mgt1 strain, stronger effect = higher value
Procedure, shortened: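 Read-out: growth inhibition vs vehicle controls. Cells: mutant yeast strain deficient in DNA damage repair.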

[9] = NCI Yeast Anticancer Drug Screen. Data for the CLN2oe strain (AID 163);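 also: 0% = growth of vehicle-only control cultures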; settings: S. cerevisiae CLN2oe strain, stronger effect = higher value
Procedure, shortened: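 Inhibition relative to vehicle-treated yeast is reported. Cells: strain with genetic alteration in cell-cycle control, grown with compound.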

[10] = NCI Yeast Anticancer Drug Screen. Data for the cln2 rad14 strain (AID 165);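 also: 0% = growth equal to vehicle treated cultures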; settings: S. cerevisiae cln2 rad14 strain, stronger effect = higher value
Procedure, shortened: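 Each compound was tested on cln2 rad14 yeast. Inhibition of growth was calculated against vehicle-exposed controls.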

[11] = NCI Yeast Anticancer Drug Screen. Data for the bub3 strain (AID 167); settings: S. cerevisiae bub3 mutant strain, stronger effect = higher value
Procedure, shortened: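 Compounds were applied to a genetically altered yeast strain carrying a cell-cycle control defect. Growth inhibition was scored against vehicle-treated controls.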

[12] = NCI Yeast Anticancer Drug Screen. Data for the wt2 strain (AID 169);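 also: 0% = growth of vehicle-treated yeast cultures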; settings: S. cerevisiae wt2 strain growth inhibition, stronger effect = higher value
Procedure, shortened: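 Inhibition of yeast growth was determined after compound treatment, normalised to controls receiving only vehicle.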

[13] = NCI Yeast Anticancer Drug Screen. Data for the mlh1 strain (AID 171);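 also: 0% = growth of vehicle-treated control cultures of the same strain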; settings: S. cerevisiae mlh1 strain growth inhibition, stronger effect = higher value
Procedure, shortened: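 Vehicle-normalised growth inhibition of a repair- or checkpoint-altered yeast strain following compound treatment.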

[14] = NCI Yeast Anticancer Drug Screen. Data for the sgs1 strain (AID 173);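 also: 0% = growth of vehicle-only control cultures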; settings: S. cerevisiae sgs1 mutant, stronger effect = higher value
Procedure, shortened: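 Screen format: yeast with repair or checkpoint alterations, compound exposure, growth read relative to vehicle.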

[15] = NCI Yeast Anticancer Drug Screen. Data for the mlh1 rad18 strain (AID 175); settings: S. cerevisiae mlh1 rad18 strain growth inhibition, stronger effect = higher value
Procedure, shortened: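 Vehicle-treated cultures served as the reference for growth inhibition in a yeast strain carrying DNA damage repair alterations exposed to each compound.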

[16] = NCI Yeast Anticancer Drug Screen. Data for the rad18 strain (AID 177); settings: S. cerevisiae rad18 mutant growth inhibition, stronger effect = higher value
Procedure, shortened: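 Test articles were incubated with altered yeast defective in DNA damage repair. Results are given as inhibition of growth versus vehicle.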

[17] = at 5.0 µM (retest, dose inferred, filed as 0.5)
[18] = at 50.0 µM (retest, dose inferred, filed as 5.0)

Measured: growth inhibition

O=[N+]([O-])c1cccc2nc3ccccc3c(NCCCN3CCCCC3)c12
inactive: [2]; at 1.2 µM 3% | [2]; at 3.7 µM 13% | [4]; at 1.2 µM 12% | [4]; at 3.7 µM 45% | [9]; at 1.2 µM -3% | [9]; at 3.7 µM 45% | [11]; at 1.2 µM -14% | [11]; at 3.7 µM 21% | [11]; [17] 22% | [12]; at 1.2 µM 1% | [12]; at 3.7 µM 39% | [13]; at 1.2 µM 10% | [13]; at 3.7 µM 50%
active: [1]; at 1.2 µM 89% | [1]; at 3.7 µM 95% | [1]; at 11.0 µM 96% | [1]; at 33.0 µM 97% | [1]; at 100.0 µM 98% | [2]; at 11.0 µM 80% | [2]; at 33.0 µM 96% | [2]; at 100.0 µM 97% | [3]; at 1.2 µM 83% | [3]; at 3.7 µM 96% | [3]; at 11.0 µM 98% | [3]; at 33.0 µM 98% | [3]; at 100.0 µM 99% | [4]; at 11.0 µM 94% | [4]; at 33.0 µM 98% | [4]; at 100.0 µM 99% | [5]; at 1.2 µM 71% | [5]; at 3.7 µM 89% | [5]; [17] 89% | [5]; at 11.0 µM 94% | [5]; at 33.0 µM 96% | [5]; [18] 98% | [5]; at 50.0 µM 96.7% | [5]; at 100.0 µM 97% | [6]; at 1.2 µM 73% | [6]; at 3.7 µM 94% | [6]; [17] 97% | [6]; at 11.0 µM 97% | [6]; at 33.0 µM 97% | [6]; [18] 99% | [6]; at 50.0 µM 98.2% | [6]; at 100.0 µM 98% | [7]; at 1.2 µM 98% | [7]; at 3.7 µM 98% | [7]; at 11.0 µM 98% | [7]; at 33.0 µM 99% | [7]; at 100.0 µM 98% | [8]; [17] 92% | [8]; [18] 98% | [8]; at 50.0 µM 97% | [9]; at 11.0 µM 89% | [9]; at 33.0 µM 95% | [9]; at 100.0 µM 98% | [10]; [17] 99% | [10]; [18] 99% | [10]; at 50.0 µM 97.5% | [11]; at 11.0 µM 90% | [11]; at 33.0 µM 97% | [11]; [18] 98% | [11]; at 50.0 µM 96.8% | [11]; at 100.0 µM 98% | [12]; at 11.0 µM 89% | [12]; at 33.0 µM 97% | [12]; at 100.0 µM 98% | [13]; at 11.0 µM 92% | [13]; at 33.0 µM 97% | [13]; at 100.0 µM 99% | [14]; at 1.2 µM 87% | [14]; at 3.7 µM 93% | [14]; at 11.0 µM 95% | [14]; at 33.0 µM 98% | [14]; at 100.0 µM 98% | [15]; [17] 97% | [15]; [18] 99% | [15]; at 50.0 µM 98% | [16]; at 1.2 µM 96% | [16]; at 3.7 µM 95% | [16]; at 11.0 µM 97% | [16]; at 33.0 µM 98% | [16]; at 100.0 µM 99%
